# Key:
# Details in all cases: concentration: 1 μM, replicates: in singlicate; n = 1
# [1] = tested on: TSSK1B
# [2] = tested on: TSSK3
# [3] = tested on: TTK
# [4] = tested on: TXK
# [5] = tested on: TYK2(JH1domain-catalytic)
# [6] = tested on: TYK2(JH2domain-pseudokinase)
# [7] = tested on: TYRO3
# [8] = tested on: ULK1
# [9] = tested on: ULK2
# [10] = tested on: ULK3
# [11] = tested on: T1, VEGFR2
# T1 construct: gene KDR
# [12] = tested on: T2, VPS34
# T2 construct: gene PIK3C3
# [13] = tested on: VRK2
# [14] = tested on: WEE1
# [15] = tested on: WEE2
# [16] = tested on: WNK1
# [17] = tested on: WNK2
# [18] = tested on: WNK3
# [19] = tested on: WNK4
# [20] = tested on: T3, YANK1
# T3 construct: gene STK32A
# 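Further: KINOMEscan kinase panel screen.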
compound,measurement,setting,value
COc1cccc(C2=C(Nc3cc(Cl)c(O)c(Cl)c3)C(=O)NC2=O)c1 [SB-390767],%Inh,[1],0%
same,%Inh,[2],16%
same,%Inh,[3],7%
same,%Inh,[4],15%
same,%Inh,[5],28%
same,%Inh,[6],39%
same,%Inh,[7],29%
same,%Inh,[8],32%
same,%Inh,[9],0%
same,%Inh,[10],13%
same,%Inh,[11],0%
same,%Inh,[12],0%
same,%Inh,[13],20%
same,%Inh,[14],0%
same,%Inh,[15],0%
same,%Inh,[16],20%
same,%Inh,[17],0%
same,%Inh,[18],16%
same,%Inh,[19],17%
same,%Inh,[20],0%
O=c1cc(N2CCOCC2)nc2n(Cc3ccccc3F)ccn12 [GSK2297428],%Inh,[1],0%
same,%Inh,[2],13%
same,%Inh,[3],0%
same,%Inh,[4],0%
same,%Inh,[5],0%
same,%Inh,[6],0%
same,%Inh,[7],0%
same,%Inh,[8],0%
same,%Inh,[9],0%
same,%Inh,[10],0%
same,%Inh,[11],0%
same,%Inh,[12],94%
same,%Inh,[13],0%
same,%Inh,[14],0%
same,%Inh,[15],0%
same,%Inh,[16],0%
same,%Inh,[17],0%
same,%Inh,[18],19%
same,%Inh,[19],0%
same,%Inh,[20],0%
CNc1cc(-c2ccc3c(N)n[nH]c3c2)nc(N)n1 [GSK2224810],%Inh,[1],0%
same,%Inh,[2],31%
same,%Inh,[3],0%
same,%Inh,[4],0%
same,%Inh,[5],7%
same,%Inh,[6],43%
same,%Inh,[7],0%
same,%Inh,[8],36%
same,%Inh,[9],17%
same,%Inh,[10],5%
same,%Inh,[11],25%
same,%Inh,[12],0%
same,%Inh,[13],0%
same,%Inh,[14],1%
same,%Inh,[15],5%
same,%Inh,[16],0%
same,%Inh,[17],0%
same,%Inh,[18],19%
same,%Inh,[19],88%
same,%Inh,[20],36%
CC(=O)c1c(C)c2cnc(Nc3ccc(N4CCNCC4)cn3)nc2n(C2CCCC2)c1=O,%Inh,[1],0%
same,%Inh,[2],0%
same,%Inh,[3],92.1%
same,%Inh,[4],5%
same,%Inh,[5],0%
same,%Inh,[6],0%
same,%Inh,[7],0%
same,%Inh,[8],0%
same,%Inh,[9],45%
same,%Inh,[10],0%
same,%Inh,[11],6%
same,%Inh,[12],0%
same,%Inh,[13],0%
same,%Inh,[14],0%
same,%Inh,[15],0%
same,%Inh,[16],0%
same,%Inh,[17],0%
same,%Inh,[18],0%
same,%Inh,[19],0%
same,%Inh,[20],16%
COC(=O)C(Cc1ccccc1)NC(=O)NC1CCN(c2ccnc(Nc3ccc(F)cc3)n2)C1 (stereo not drawn) [GSK1379714],%Inh,[1],0%
same,%Inh,[2],21%
same,%Inh,[3],0%
same,%Inh,[4],0%
same,%Inh,[5],33%
same,%Inh,[6],19%
same,%Inh,[7],0%
same,%Inh,[8],0%
same,%Inh,[9],0%
same,%Inh,[10],0%
same,%Inh,[11],7%
same,%Inh,[12],3%
same,%Inh,[13],38%
same,%Inh,[14],0%
same,%Inh,[15],13%
same,%Inh,[16],3%
same,%Inh,[17],46%
same,%Inh,[18],38%
same,%Inh,[19],45%
same,%Inh,[20],0%
CSc1ccc(-c2nc3n(c2-c2ccncc2)CCC3)cc1 [SKF-105561],%Inh,[1],0%
same,%Inh,[2],0%
same,%Inh,[3],14%
same,%Inh,[4],11%
same,%Inh,[5],0%
same,%Inh,[6],0%
same,%Inh,[7],0%
same,%Inh,[8],18%
same,%Inh,[9],0%
same,%Inh,[10],33%
same,%Inh,[11],11%
same,%Inh,[12],19%
same,%Inh,[13],3%
same,%Inh,[14],0%
same,%Inh,[15],7%
same,%Inh,[16],24%
same,%Inh,[17],21%
same,%Inh,[18],30%
same,%Inh,[19],3%
same,%Inh,[20],0%
Nc1cccc(-c2ccc3c(N)n[nH]c3c2)n1 [GSK2192730],%Inh,[1],0%
same,%Inh,[2],10%
same,%Inh,[3],6%
same,%Inh,[4],17%
same,%Inh,[5],12%
same,%Inh,[6],17%
same,%Inh,[7],0%
same,%Inh,[8],5%
same,%Inh,[9],0%
same,%Inh,[10],18%
same,%Inh,[11],19%
same,%Inh,[12],1%
same,%Inh,[13],0%
same,%Inh,[14],0%
same,%Inh,[15],0%
same,%Inh,[16],23%
same,%Inh,[17],0%
same,%Inh,[18],0%
same,%Inh,[19],0%
same,%Inh,[20],5%
Cc1ccc(-c2nc(Nc3ccncc3)c3ccccc3n2)s1 [GSK189015],%Inh,[1],15%
same,%Inh,[2],17%
same,%Inh,[3],40%
same,%Inh,[4],53%
same,%Inh,[5],24%
same,%Inh,[6],76%
same,%Inh,[7],12%
same,%Inh,[8],12%
same,%Inh,[9],5%
same,%Inh,[10],7%
same,%Inh,[11],0%
same,%Inh,[12],0%
same,%Inh,[13],0%
same,%Inh,[14],8%
same,%Inh,[15],4%
same,%Inh,[16],0%
same,%Inh,[17],3%
same,%Inh,[18],0%
same,%Inh,[19],0%
same,%Inh,[20],15%
O=C(Nc1n[nH]c2nc(-c3cccs3)c(Br)cc12)C1CC1 [SB-735297],%Inh,[1],0%
same,%Inh,[2],0%
same,%Inh,[3],0%
same,%Inh,[4],22%
same,%Inh,[5],9%
same,%Inh,[6],0%
same,%Inh,[7],12%
same,%Inh,[8],0%
same,%Inh,[9],6%
same,%Inh,[10],3%
same,%Inh,[11],0%
same,%Inh,[12],6%
same,%Inh,[13],0%
same,%Inh,[14],0%
same,%Inh,[15],0%
same,%Inh,[16],0%
same,%Inh,[17],0%
same,%Inh,[18],0%
same,%Inh,[19],29%
same,%Inh,[20],0%
Cn1cncc1C(=O)NC1CCN(c2ccnc(Nc3ccc(F)cc3)n2)C1 (stereo not drawn) [GSK1379717],%Inh,[1],6%
same,%Inh,[2],0%
same,%Inh,[3],0%
same,%Inh,[4],100%
same,%Inh,[5],13%
same,%Inh,[6],20%
same,%Inh,[7],0%
same,%Inh,[8],6%
same,%Inh,[9],0%
same,%Inh,[10],17%
same,%Inh,[11],17%
same,%Inh,[12],0%
same,%Inh,[13],0%
same,%Inh,[14],7%
same,%Inh,[15],0%
same,%Inh,[16],12%
same,%Inh,[17],0%
same,%Inh,[18],22%
same,%Inh,[19],0%
same,%Inh,[20],3%
O=C1NC(=O)C(c2ccc(Cl)cc2)=C1Nc1cccc(Cl)c1 [SB-317651],%Inh,[1],0%
same,%Inh,[2],18%
same,%Inh,[3],0%
same,%Inh,[4],12%
same,%Inh,[5],0%
same,%Inh,[6],0%
same,%Inh,[7],0%
same,%Inh,[8],11%
same,%Inh,[9],25%
same,%Inh,[10],1%
same,%Inh,[11],0%
same,%Inh,[12],90.2%
same,%Inh,[13],90.5%
same,%Inh,[14],0%
same,%Inh,[15],29%
same,%Inh,[16],0%
same,%Inh,[17],27%
same,%Inh,[18],0%
same,%Inh,[19],0%
same,%Inh,[20],0%
CC(C)c1cc(-c2ccc3c(N)n[nH]c3c2)nc(N)n1 [GSK2250882],%Inh,[1],6%
same,%Inh,[2],20%
same,%Inh,[3],10%
same,%Inh,[4],0%
same,%Inh,[5],20%
same,%Inh,[6],2%
same,%Inh,[7],0%
same,%Inh,[8],6%
same,%Inh,[9],0%
same,%Inh,[10],9%
same,%Inh,[11],0%
same,%Inh,[12],9%
same,%Inh,[13],4%
same,%Inh,[14],11%
same,%Inh,[15],6%
same,%Inh,[16],0%
same,%Inh,[17],0%
same,%Inh,[18],3%
same,%Inh,[19],0%
same,%Inh,[20],20%
